Measured values as given in PubChem BioAssay (NCI).
This is part of a sample that, as a whole, favours compounds with a hit. Of some 79,000 tested, about 15% had one in any assay. Calls of active or inactive are those of the source. No stated cut-off is given here; in the data, active means growth inhibition above about 70%; inactive means the rest.

Assays:
[1] = NCI Yeast Anticancer Drug Screen. Data for the rad52 strain (AID 147);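 further: 0% = growth of vehicle-treated control cultures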; conditions: S. cerevisiae rad52 mutant growth inhibition, stronger effect = higher value
Outline: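 Read-out: growth inhibition versus vehicle-treated controls. Cells were a DNA repair-deficient yeast strain treated with compounds.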

[2] = NCI Yeast Anticancer Drug Screen. Data for the wt1 strain (AID 149);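 further: 0% = growth of vehicle-treated wt1 cultures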; conditions: S. cerevisiae wt1 strain (SPY 50644) growth inhibition, stronger effect = higher value
Outline: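 wt1 strain grown with compound or vehicle; inhibition taken from the growth difference.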

[3] = NCI Yeast Anticancer Drug Screen. Data for the rad50EPP+ strain (AID 151);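 further: 0% = growth of vehicle-treated control cultures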; conditions: S. cerevisiae rad50 mutant strain, stronger effect = higher value
Outline: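 Growth inhibition read against vehicle controls in rad50EPP+ yeast, a strain altered in DNA damage repair, after compound exposure.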

[4] = NCI Yeast Anticancer Drug Screen. Data for the mgt1 strain (AID 153); conditions: S. cerevisiae mgt1 mutant growth inhibition, stronger effect = higher value
Outline: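 mgt1 yeast grown with test compound; read-out is growth inhibition versus vehicle-treated cultures.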

[5] = NCI Yeast Anticancer Drug Screen. Data for the rad50 strain (AID 155);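 further: 0% = growth of vehicle-only cultures of the same strain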; conditions: S. cerevisiae rad50 strain growth inhibition, stronger effect = higher value
Outline: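 DNA repair mutant yeast, compound exposure, growth read-out; inhibition is taken relative to vehicle.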

[6] = NCI Yeast Anticancer Drug Screen. Data for the mec2-1 strain (AID 157); conditions: S. cerevisiae mec2-1 strain, stronger effect = higher value
Outline: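 Yeast mec2-1 mutant treated with compound. Readout: growth inhibition vs vehicle controls.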

[7] = NCI Yeast Anticancer Drug Screen. Data for the rad14 strain (AID 159);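 further: 0% = growth of vehicle-treated control cultures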; conditions: S. cerevisiae rad14 strain growth inhibition, stronger effect = higher value
Outline: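 DNA repair-defective yeast, compound-exposed; % growth inhibition derived by comparison with vehicle-treated controls.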

[8] = NCI Yeast Anticancer Drug Screen. Data for the sgs1 mgt1 strain (AID 161);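 further: 0% = growth of cultures given vehicle only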; conditions: S. cerevisiae sgs1 mgt1 strain, stronger effect = higher value
Outline: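 Read-out: growth inhibition vs vehicle controls. Cells: mutant yeast strain deficient in DNA damage repair.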

[9] = NCI Yeast Anticancer Drug Screen. Data for the CLN2oe strain (AID 163);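 further: 0% = growth of vehicle-only control cultures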; conditions: S. cerevisiae CLN2oe strain, stronger effect = higher value
Outline: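 Read-out: yeast growth inhibition, expressed relative to vehicle-only controls. The strain bears an engineered cell-cycle alteration.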

[10] = NCI Yeast Anticancer Drug Screen. Data for the cln2 rad14 strain (AID 165);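 further: 0% = growth equal to vehicle treated cultures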; conditions: S. cerevisiae cln2 rad14 strain, stronger effect = higher value
Outline: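 cln2 rad14 yeast strain; compound exposure; growth inhibition read vs vehicle controls.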

[11] = NCI Yeast Anticancer Drug Screen. Data for the bub3 strain (AID 167); conditions: S. cerevisiae bub3 mutant strain, stronger effect = higher value
Outline: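 In this screen, a yeast mutant lacking normal mitotic checkpoint function is challenged with compound. Relative growth versus vehicle gives the inhibition value.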

[12] = NCI Yeast Anticancer Drug Screen. Data for the wt2 strain (AID 169);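 further: 0% = growth of vehicle-treated yeast cultures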; conditions: S. cerevisiae wt2 strain growth inhibition, stronger effect = higher value
Outline: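 Read-out: growth inhibition versus vehicle-treated control cultures after compound exposure of the yeast strain.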

[13] = NCI Yeast Anticancer Drug Screen. Data for the mlh1 strain (AID 171);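 further: 0% = growth of vehicle-treated control cultures of the same strain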; conditions: S. cerevisiae mlh1 strain growth inhibition, stronger effect = higher value
Outline: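 Read-out: growth inhibition versus vehicle controls. Strain: engineered yeast with a defined DNA repair or cell cycle defect, compound-treated.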

[14] = NCI Yeast Anticancer Drug Screen. Data for the sgs1 strain (AID 173);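 further: 0% = growth of vehicle-only control cultures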; conditions: S. cerevisiae sgs1 mutant, stronger effect = higher value
Outline: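 Read-out: yeast growth inhibition relative to vehicle controls, following compound exposure of a strain with a defined DNA repair/cell cycle alteration.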

[15] = NCI Yeast Anticancer Drug Screen. Data for the mlh1 rad18 strain (AID 175); conditions: S. cerevisiae mlh1 rad18 strain growth inhibition, stronger effect = higher value
Outline: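 Yeast w/ defined DNA-repair lesions; compound exposure; growth vs vehicle controls → % inhibition.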

[16] = at 5.0 µM (retest, dose inferred, filed as 0.5)
[17] = at 50.0 µM (retest, dose inferred, filed as 5.0)

Measured: growth inhibition

COc1cc([C@@H]2c3cc4c(cc3C[C@@H]3COC(=O)C32)OCO4)cc(OC)c1O (stereo partly drawn)
active: [1]; at 11.0 µM 93% | [1]; at 33.0 µM 95% | [1]; at 100.0 µM 96% | [2]; at 33.0 µM 86% | [2]; at 100.0 µM 93% | [4]; at 100.0 µM 93% | [5]; at 3.7 µM 76% | [5]; at 11.0 µM 94% | [5]; at 33.0 µM 96% | [5]; [17] 96% | [5]; at 50.0 µM 97.1% | [5]; at 100.0 µM 97% | [6]; at 33.0 µM 92% | [6]; at 50.0 µM 98.8% | [6]; at 100.0 µM 96% | [7]; at 33.0 µM 75% | [7]; at 100.0 µM 93% | [8]; at 50.0 µM 78.3% | [10]; [17] 93% | [10]; at 50.0 µM 86.2% | [11]; at 50.0 µM 89.5% | [12]; at 33.0 µM 77% | [12]; at 100.0 µM 88% | [13]; at 33.0 µM 86% | [13]; at 100.0 µM 93% | [14]; at 11.0 µM 72% | [14]; at 33.0 µM 90% | [14]; at 100.0 µM 96% | [15]; at 50.0 µM 96.9%
inactive: [1]; at 1.2 µM 42% | [1]; at 3.7 µM 62% | [2]; at 1.2 µM 32% | [2]; at 3.7 µM 34% | [2]; at 11.0 µM 65% | [3]; at 1.2 µM -5% | [3]; at 3.7 µM -6% | [3]; at 11.0 µM -4% | [3]; at 33.0 µM -4% | [3]; at 100.0 µM -6% | [4]; at 1.2 µM 29% | [4]; at 3.7 µM 22% | [4]; at 11.0 µM 53% | [4]; at 33.0 µM 59% | [5]; at 1.2 µM 53% | [5]; [16] 64% | [6]; at 1.2 µM 1% | [6]; at 3.7 µM 17% | [6]; [16] 3% | [6]; at 11.0 µM 49% | [6]; [17] 46% | [7]; at 1.2 µM 9% | [7]; at 3.7 µM 8% | [7]; at 11.0 µM 65% | [8]; [16] 5% | [8]; [17] 45% | [9]; at 1.2 µM -3% | [9]; at 3.7 µM 0% | [9]; at 11.0 µM 24% | [9]; at 33.0 µM 58% | [9]; at 100.0 µM 51% | [10]; [16] 9% | [11]; at 1.2 µM 3% | [11]; at 3.7 µM 5% | [11]; [16] -36% | [11]; at 11.0 µM 31% | [11]; at 33.0 µM 50% | [11]; [17] 69% | [11]; at 100.0 µM 36% | [12]; at 1.2 µM 2% | [12]; at 3.7 µM 10% | [12]; at 11.0 µM 33% | [13]; at 1.2 µM 9% | [13]; at 3.7 µM 14% | [13]; at 11.0 µM 66% | [14]; at 1.2 µM 20% | [14]; at 3.7 µM 16% | [15]; [16] 2% | [15]; [17] 68%
